# Assay results from the supplement of paper PMC9135407.
# Where “and” joins values, the source holds several entries; their conditions need not be identical. Equal entries are not always repeated. Structures can show the parent of a compound that is named as a salt. The whole screen tested about 5,800 compounds, of which about 620 (11%) showed activity. The entries come from a sample that favours actives as a whole. A number with no mark means an inactive call.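 Rule for the calls: active = score above a cut-off or among the top three wells of a plate; in these data no inactive exceeds 0.85.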
# System: primary human hepatic stellate cells (donor 1)
# Assay: scaled lipid accumulation score (0 = DMSO-like, 1 = nortriptyline-like); higher = stronger HSC inactivation (lipid re-accumulation), active = hit call of the paper
# Conditions: 48 h
# [1] = library stock concentration: 3.33 mM
# [2] = library stock concentration: 1 mM
# [3] = library stock concentration: 10 mM
# [4] = library stock concentration: 100 uM
# [5] = library stock concentration: 80 uM
# [6] = library stock concentration: 400 uM
# [7] = library stock concentration: 2 mM
# [8] = library stock concentration: 6.8 mM
structure (smiles),measurement,setting,value
CCCC(=O)Oc1ccc2[nH]c(C(=O)c3cc4ccccc4[nH]3)cc2c1 [PDGF Receptor Tyrosine Kinase Inhibitor II],scaled lipid accumulation score,[1],≤ 0
CC(C)(C)OC(=O)N1CCC(OCc2nc(-c3ccncc3)no2)CC1,scaled lipid accumulation score,[2],0.013
N#Cc1ccc(NCCNCC(=O)N2CCC[C@H]2C#N)nc1 [NVP DPP 728 dihydrochloride],scaled lipid accumulation score,[3],≤ 0
CN1CC[C@]23c4ccccc4N[C@H]1[C@]21CCN(C)[C@H]3Nc2ccccc21 [Calycanthine],scaled lipid accumulation score,,0.246
CCCC/C=C\CCCCCCCC(=O)OC [Myristoleic Acid methyl ester],scaled lipid accumulation score,[2],≤ 0
Cn1cnc(=N)c2[nH]cnc21 [3-Methyladenine],scaled lipid accumulation score,[1],≤ 0
same,scaled lipid accumulation score,[3],≤ 0
CCCCC/C=C\C\C=C/C=C/C=C/[C@@H](SC[C@H](NC(=O)CC[C@H](N)C(=O)O)C(=O)NCC(=O)O)[C@@H](O)CCCC(=O)O [Leukotriene C4],scaled lipid accumulation score,[4],≤ -0.021
Fc1ccc(C(OCCCc2cnc[nH]2)c2ccc(F)cc2)cc1,scaled lipid accumulation score,[3],0.81
Cc1nc2c(c(=O)[nH]1)CSCC2,scaled lipid accumulation score,[3],≤ -0.001
CCCCC/C=C\C/C=C\C/C=C\C/C=C\CCCC(=O)O[C@H](COCCCCCCCCCCCCCCCC)COP(=O)([O-])OCC[N+](C)(C)C [Arachidonoyl-PAF],scaled lipid accumulation score,[2],≤ -0.021
"CN1C(=O)/C(=C2\Nc3ccccc3\C2=N\O)c2ccc(Br)cc21 [GSK-3 Inhibitor IX, Control, MeBIO]",scaled lipid accumulation score,[1],1.07 (active)
O=C1Cc2c([nH]c3ccc(Br)cc23)-c2ccccc2N1 [Kenpaullone],scaled lipid accumulation score,[2],≤ 0
same,scaled lipid accumulation score,[1],≤ 0
same,scaled lipid accumulation score,[3],≤ -0.055 and 0.348
COC(=O)C(N)CS (configuration not stated) [Mecysteine hydrochloride],scaled lipid accumulation score,[3],≤ 0
O=C(O)CCC/C=C\C[C@@H]1[C@@H](/C=C/[C@@H](O)C2Cc3ccccc3C2)[C@@H](F)C[C@@H]1O,scaled lipid accumulation score,[2],≤ 0
CC(=O)OCC1=C(C(=O)O)N2C(=O)[C@@H](NC(=O)CSc3ccncc3)[C@H]2SC1 [Cephapirin sodium],scaled lipid accumulation score,library stock concentration: 4.5 mM,≤ -0.001
same,scaled lipid accumulation score,[3],≤ 0
CCOC(=O)c1ccc(N=Nc2ccc(O)c(CC(=O)O)c2)cc1,scaled lipid accumulation score,[2],≤ 0
CC#CCC(C)[C@H](O)/C=C/[C@@H]1[C@H]2C/C(=C/CCCC(=O)O)C[C@H]2C[C@H]1O (stereo partly drawn) [5-cis Iloprost],scaled lipid accumulation score,[2],0.135
"CCCCC[C@H](O)/C=C/[C@@H]1[C@H]2C/C=C\CCCC(=O)O[C@H]2C[C@H]1O [Prostaglandin F2.alpha. 1,9-lactone]",scaled lipid accumulation score,[2],≤ 0
CCN(CCO)CCCOc1ccc2c(Nc3cc(CC(=O)Nc4cccc(F)c4)[nH]n3)ncnc2c1 [Barasertib (AZD1152-HQPA)],scaled lipid accumulation score,[1],≤ 0
same,scaled lipid accumulation score,[3],≤ 0
CCn1cc(NC(=S)Nc2cc(Cl)ccc2OC)c(C(N)=O)n1,scaled lipid accumulation score,[1],≤ -0.009
same,scaled lipid accumulation score,[3],0.111
COc1ccc(Cl)cc1NC(=O)Nc1cc(C)nc2ccccc12 [IGF-1R Inhibitor II],scaled lipid accumulation score,[1],0.188
COc1ccc(Cl)cc1NC(=O)Nc1cc(C)nc2ccccc12 [listing 1 of 2 here],scaled lipid accumulation score,[1],0.097
same,scaled lipid accumulation score,[3],0.391
COc1ccc(Cl)cc1NC(=O)Nc1cc(C)nc2ccccc12 [listing 2 of 2 here],scaled lipid accumulation score,[3],1.1 (active)
O=C(CCSCc1ccco1)NNC(=O)N1Cc2ccccc2Oc2ccc(Cl)cc21,scaled lipid accumulation score,[3],≤ 0
CC1CCN=C(N)S1 (configuration not stated),scaled lipid accumulation score,[3],≤ 0
CC1CCN=C(N)S1 (configuration not stated) [AMT hydrochloride],scaled lipid accumulation score,[3],0.018
O=C(c1ccc(C(=O)N2CCC(N3CCCC3)CC2)c(Nc2ccccc2)c1)N1CCC(N2CCCC2)CC1,scaled lipid accumulation score,[5],≤ 0
same,scaled lipid accumulation score,[6],≤ 0
same,scaled lipid accumulation score,[7],≤ 0
same,scaled lipid accumulation score,[1],≤ 0
same,scaled lipid accumulation score,[3],0.002 and ≤ 0
O=C(c1ccc(Nc2nccc(-c3cc4ccccc4s3)n2)cc1)N1CCC(N2CCCC2)CC1 [IKK-16 (IKK Inhibitor VII)] [listing 1 of 2 here],scaled lipid accumulation score,[3],0.246
O=C(c1ccc(Nc2nccc(-c3cc4ccccc4s3)n2)cc1)N1CCC(N2CCCC2)CC1 [IKK-16 (IKK Inhibitor VII)] [listing 2 of 2 here],scaled lipid accumulation score,[1],1.04 (active)
O=C(c1ccc(Nc2nccc(-c3cc4ccccc4s3)n2)cc1)N1CCC(N2CCCC2)CC1 [IKK Inhibitor VII],scaled lipid accumulation score,[1],1.06 (active)
O=C(c1cncc(Br)c1)N1CCC(N2CCCC2)CC1,scaled lipid accumulation score,[5],≤ 0
same,scaled lipid accumulation score,[6],≤ 0
same,scaled lipid accumulation score,[7],≤ 0
same,scaled lipid accumulation score,[1],≤ -0.009
same,scaled lipid accumulation score,[3],≤ 0
O=C(c1ccc(Nc2nccc(-c3cc4ccccc4s3)n2)cc1)N1CCC(N2CCCC2)CC1,scaled lipid accumulation score,[3],0.18
O=C(Cc1cccs1)N[C@@H]1C(=O)N2C(C(=O)[O-])=C(C[n+]3ccccc3)CS[C@H]12 [Cephaloridine],scaled lipid accumulation score,[3],≤ 0
COc1ccc2cc([C@H](C)CO)ccc2c1 [Naproxol],scaled lipid accumulation score,library stock concentration: 9.2 mM,≤ 0
same,scaled lipid accumulation score,[3],0.031
O=c1cc(CN2CCOCC2)occ1OCCCCCSc1ccnc2cc(C(F)(F)F)ccc12,scaled lipid accumulation score,[1],≤ -0.009
same,scaled lipid accumulation score,[3],0.475
CCCCC[C@H](O)/C=C/[C@H]1[C@H](O)CC(=O)[C@@H]1C/C=C/CCCC(=O)O [5-trans Prostaglandin E2],scaled lipid accumulation score,[2],≤ 0
COC(=O)Nc1nc2cc(C(=O)c3cccs3)ccc2[nH]1 [Nocodazole] [listing 1 of 2 here],scaled lipid accumulation score,[1],0.021
same,scaled lipid accumulation score,library stock concentration: 6.6 mM,0.262
COC(=O)Nc1nc2cc(C(=O)c3ccccc3)ccc2[nH]1 [Mebendazole],scaled lipid accumulation score,,≤ 0
same,scaled lipid accumulation score,[8],0.082
same,scaled lipid accumulation score,[3],0.402 and 0.071
COC(=O)Nc1nc2cc(C(=O)c3ccccc3)ccc2[nH]1 [Mebendazol],scaled lipid accumulation score,[8],0.097
COC(=O)Nc1nc2cc(C(=O)c3cccs3)ccc2[nH]1 [Nocodazole] [listing 2 of 2 here],scaled lipid accumulation score,,0.883 (active)
CCCNS(=O)(=O)Nc1ncnc(OCCOc2ncc(Br)cn2)c1-c1ccc(Br)cc1 [Macitentan],scaled lipid accumulation score,[1],≤ -0.009
same,scaled lipid accumulation score,[3],≤ 0
"CCCCCCCCCCCCC/C=C/[C@@H](O)[C@H](CO)N(C)C [N,N-Dimethylsphingosine] [listing 1 of 2 here]",scaled lipid accumulation score,[2],0.965 (active)
CCCCCCCCCCCCC/C=C/[C@@H](O)[C@@H](N)CO [Sphingosine],scaled lipid accumulation score,[2],≤ -0.021
"CCCCCCCCCCCCC/C=C/[C@@H](O)[C@H](CO)N(C)C [N,N-Dimethylsphingosine] [listing 2 of 2 here]",scaled lipid accumulation score,[2],0.185
Nc1nc(NCC2CCC(CNS(=O)(=O)c3cccc4ccccc34)CC2)nc2ccccc12 (configuration not stated),scaled lipid accumulation score,[3],0.415
O=C(/C=C/c1ccc(/C=C/C(=O)Nc2ccc(C3=NCCN3)cc2)cc1)Nc1ccc(C2=NCCN2)cc1 [GW 4869 (hydrochloride hydrate)],scaled lipid accumulation score,[2],0.115
CCCCC[C@H](O)/C=C/[C@H]1[C@H](O)CC(=O)[C@@H]1C/C=C/CCCC(=O)Oc1ccc(NC(C)=O)cc1 [Prostaglandin E2 p-acetamidophenyl ester],scaled lipid accumulation score,[2],≤ 0
C[C@@H](O)CCC[C@H](O)/C=C/C1=C(C/C=C\CCCC(=O)O)C(=O)CC1 [19(R)-hydroxy Prostaglandin B2],scaled lipid accumulation score,[2],≤ 0
Fc1ccc([C@@H]2CCNC[C@H]2COc2ccc3c(c2)OCO3)cc1.O=C(O)/C=C\C(=O)O [Paroxetine maleate],scaled lipid accumulation score,[3],1.14 (active)
Fc1ccc([C@@H]2CCNC[C@H]2COc2ccc3c(c2)OCO3)cc1.O=C(O)/C=C\C(=O)O [Paroxetine],scaled lipid accumulation score,[3],1.02 (active)
CN1CCC(c2c(O)cc(O)c3c(=O)cc(-c4ccccc4Cl)oc23)C1CO (configuration not stated) [Riviciclib],scaled lipid accumulation score,[5],0.019
same,scaled lipid accumulation score,[6],0.272
same,scaled lipid accumulation score,[7],≤ -0.001
same,scaled lipid accumulation score,[3],0.002
"COC(=O)/C=C/c1cc(O)ccc1O [Methyl 2,5-dihydroxycinnamate]",scaled lipid accumulation score,[3],0.182
CC#CCOC(=O)c1c(C)nc2sc3c(c2c1N)CCC(O)C3 (configuration not stated) [listing 1 of 2 here],scaled lipid accumulation score,[3],0.882 (active)
CC#CCOC(=O)c1c(C)nc2sc3c(c2c1N)CCC(O)C3 (configuration not stated) [listing 2 of 2 here],scaled lipid accumulation score,[3],1.72 (active)
Cc1cccc(C2CN(C)CCc3c2cc(O)c(O)c3Cl)c1 (configuration not stated),scaled lipid accumulation score,[3],0.086
CCN(CC)CC#CCOC(=O)C(O)(c1ccccc1)C1CCCCC1 (configuration not stated) [Oxybutynin chloride],scaled lipid accumulation score,,0.397
same,scaled lipid accumulation score,[1],0.234
same,scaled lipid accumulation score,library stock concentration: 5.1 mM,0.317
same,scaled lipid accumulation score,[3],0.48
CCN(CC)CC#CCOC(=O)C(O)(c1ccccc1)C1CCCCC1.Cl (configuration not stated) [Oxybutynin Chloride],scaled lipid accumulation score,[3],0.862 (active)
CC[N+](C)(CC)CCOC(=O)C(O)(c1ccccc1)C1CCCCC1 (configuration not stated),scaled lipid accumulation score,[3],≤ 0
CCCCC/C=C\C\C=C/C=C/C=C/[C@@H](SC[C@H](N)C(=O)NCC(=O)O)[C@@H](O)CCCC(=O)O [Leukotriene D4],scaled lipid accumulation score,[4],≤ -0.014
"N#Cc1cc([N+](=O)[O-])c2sc(C(N)=O)[n+]([O-])c2c1 [Polo-like Kinase Inhibitor II, BTO-1]",scaled lipid accumulation score,[1],≤ 0
CCCCC/C=C\C=C\[C@@H](O)CCCCCCCC(=O)O,scaled lipid accumulation score,[4],≤ -0.021
O=C(CN=C(c1ccccc1)c1ccccc1)OCc1ccccc1 [N-(diphenylmethylene) Glycine benzyl ester],scaled lipid accumulation score,[2],0.004
C#CCCCCCCCCCNC(=O)Oc1cccc(-c2cccc(C(N)=O)c2)c1,scaled lipid accumulation score,[2],≤ 0
CCC(=O)Nc1cccc(Oc2nc(Nc3ccc(N4CCN(C)CC4)cc3OC)ncc2Cl)c1 [listing 1 of 3 here],scaled lipid accumulation score,[3],0.997 (active)
C=CC(=O)Nc1cccc(Oc2nc(Nc3ccc(N4CCN(C)CC4)cc3)ncc2Cl)c1,scaled lipid accumulation score,[1],0.415
same,scaled lipid accumulation score,[3],0.711
CCC(=O)Nc1cccc(Oc2nc(Nc3ccc(N4CCN(C)CC4)cc3OC)ncc2Cl)c1 [listing 2 of 3 here],scaled lipid accumulation score,[5],≤ -0.001
same,scaled lipid accumulation score,[6],≤ -0.001
same,scaled lipid accumulation score,[7],≤ -0.001
same,scaled lipid accumulation score,[1],0.472
CCC(=O)Nc1cccc(Oc2nc(Nc3ccc(N4CCN(C)CC4)cc3OC)ncc2Cl)c1 [listing 3 of 3 here],scaled lipid accumulation score,[3],1.11 (active)
C=CC(=O)Nc1cccc(Oc2nc(Nc3ccc(N4CCN(C)CC4)cc3OC)ncc2Cl)c1,scaled lipid accumulation score,[5],≤ 0
same,scaled lipid accumulation score,[6],≤ 0
same,scaled lipid accumulation score,[7],0.172
same,scaled lipid accumulation score,[1],0.507
same,scaled lipid accumulation score,[3],0.707 and 0.265
COc1cc(N2CCC(N3CCN(C)CC3)CC2)ccc1Nc1ncc(Cl)c(Nc2ccccc2S(=O)(=O)C(C)C)n1,scaled lipid accumulation score,[5],≤ 0
same,scaled lipid accumulation score,[6],0.087
same,scaled lipid accumulation score,[7],0.571
same,scaled lipid accumulation score,[3],0.613
